# Experimental data published in PubChem BioAssay.
# Results filed as inconclusive are left out. The source made the active and inactive calls.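 Rule for the calls, unless noted: active = Her2 level under about 52% in both replicate screens, with viability over 70% of control (limit read from the data); inconclusive = Her2 under the limit in one screen only, or viability under 70%; inactive = Her2 level above the set limit.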
# How the values were obtained:
# [1] = reducers of endogenous Her2 protein level, primary screen, SKBR3 breast tumor cells, AlphaScreen, ATP viability (AID 461); conditions: 18-24 h, measured here: SKBR3 viability, ATP luminescence, at 10 µM;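 for Her2 level: lower value means less Her2 protein in the cells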;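 for viability: percent of carrier control wells set as 100% viability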
# [2] = target: Receptor tyrosine-protein kinase erbB-2 (Homo sapiens) (UniProt P04626); experiment: as above; conditions: 18-24 h, at 10 µM, stronger effect = lower value
# [3] = SK-BR-3 cell growth inhibitors, pilot screen, 24 h, human (AID 572;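 active = viability at or below 10% of carrier control in both of two separate runs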;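 note: compound exposure lasted between 18 and 24 h rather than exactly 24 h; 100% = carrier-treated control wells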); conditions: SK-BR-3 viability, CellTiter-Glo luminescence, at 10 µM, stronger effect = lower value
# [4] = HUVEC growth inhibition – cell-based, human, primary screen (AID 575;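 active = viability at or below 30% in both replicate assays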;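 note: 100% = median of untreated cell wells with 0.1% DMSO on each plate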); conditions: HUVEC proliferation, CellTiter-Glo luminescence, 72 h; at 10 µM; stronger effect = lower value
# [5] = growth inhibitors of H69AR lung tumor, primary screen, human, duplicate replicates (AID 580;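 active = viability at or under a set limit in both replicates, limit being median viability minus 3 SD, cut at about 48% in these data, passing the limit was not always enough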;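 note: 100% = mean luminescence of untreated wells and 0% = no signal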); conditions: H69AR lung tumor cells viability, ATP luminescence, 72 h; at 10 µM; stronger effect = lower value
# [6] = reversal of MRP1-mediated doxorubicin resistance, pilot screen, H69AR cells, doxorubicin co-treatment (AID 601;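 active = viability loss from added drug above about 55%, and viability with drug at most 40%, in both replicates, limit read from the data, passing the limit was not always enough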); conditions: CellTiter-Glo, 72 h, at 10 µM; for differential viability (reversal): stronger effect = higher value
# [7] = viability gain of MRP-1-high H69AR cells under doxorubicin, pilot screen, MRP-1 activator project, CellTiter-Glo, duplicate (AID 807;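 active = viability increase at or above a cutoff of the median across tested compounds plus 3 SD, cut at about 8.5% in these data, passing the limit was not always enough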;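 note: compound pretreatment 18-22 h then 72 h combined with doxorubicin; 0% = doxorubicin alone and 100% = vehicle without doxorubicin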); conditions: H69AR viability with doxorubicin, CellTiter-Glo luminescence; at 10 µM; stronger effect = higher value
# [8] = growth suppression of beta-catenin knockout HCT116, pilot screen, human colon tumor cells (AID 823;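 active = cell viability at or below a set limit in both duplicate runs, the limit being the all-compound median minus 4 SD, cut at about 23% in these data, passing the limit was not always enough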;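 note: 0% = wells killed by 20 µM Hyamine and 100% = untreated DMSO cell wells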); conditions: CellTiter-Glo, 60 h, at 10 µM, stronger effect = lower value
# [9] = growth suppression of PTEN-deleted HCT116, pilot screen, cell-based, HCT116 clonal line, CellTiter-Glo (AID 824;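 active = viability at or below 27.92% in each of two runs, the all-compound median minus 4 SD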;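 note: 0% = 20 µM Hyamine control and 100% = vehicle cell control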); conditions: 60 h, at 10 µM, stronger effect = lower value
# [10] = inhibitors of the yeast RAM network, pilot screen, dse1pr::URA3 reporter, 5-FOA selection (AID 869;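 active = inhibition over a set limit, the all-compound mean plus 3 SD, in both replicate runs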;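 note: 0% = DMSO wells with no growth and 100% = 10 µM 1-NA-PP1 with full growth; RAM network block rescues cells from 5-FOA so hits raise OD615 growth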); conditions: S. cerevisiae dse1pr::URA3 5-FOA growth, OD615, 2 d; at 10 µM; stronger effect = higher value; strain carries analog-sensitive mutant Cbk1 kinase
# [11] = RAM signaling pathway blockade in yeast – S. cerevisiae, Pdr1DBD-CYC8 efflux-inhibited sensitized strain, primary screen (AID 1298;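 active = RAM network inhibition above 8.4% in each of two replicates, 3 SD over the compound average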;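 note: 0% = DMSO untreated cells without growth and 100% = 10 µM 1-NA-PP1 full growth; higher means more yeast growth rescued from 5-FOA killing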); conditions: S. cerevisiae cbk1-as DSE1-URA3 strain, 5-FOA growth OD615, 2 d; at 50 µM; stronger effect = higher value
# [12] = Restrictive medium S. cerevisiae growth inhibition, OD615, pilot screen of yeast lifespan reduction project, restrictive growth control (AID 706;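 active = growth inhibition above a set limit, 3 SD over mean compound inhibition, in both replicates, cut at about 43% in these data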;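 note: modified DeaD lifespan yeast strain shifted to restrictive glucose medium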); conditions: OD615, 48 h, at 10 µM, stronger effect = higher value
# [13] = H69AR cells + 2 uM doxorubicin, measured here: viability with 2 uM doxorubicin, stronger effect = lower value
# [14] = H69AR cells, compound alone cytotoxicity
# Receptor tyrosine-protein kinase erbB-2 (Homo sapiens), sequence (P04626 whole entry, looked up): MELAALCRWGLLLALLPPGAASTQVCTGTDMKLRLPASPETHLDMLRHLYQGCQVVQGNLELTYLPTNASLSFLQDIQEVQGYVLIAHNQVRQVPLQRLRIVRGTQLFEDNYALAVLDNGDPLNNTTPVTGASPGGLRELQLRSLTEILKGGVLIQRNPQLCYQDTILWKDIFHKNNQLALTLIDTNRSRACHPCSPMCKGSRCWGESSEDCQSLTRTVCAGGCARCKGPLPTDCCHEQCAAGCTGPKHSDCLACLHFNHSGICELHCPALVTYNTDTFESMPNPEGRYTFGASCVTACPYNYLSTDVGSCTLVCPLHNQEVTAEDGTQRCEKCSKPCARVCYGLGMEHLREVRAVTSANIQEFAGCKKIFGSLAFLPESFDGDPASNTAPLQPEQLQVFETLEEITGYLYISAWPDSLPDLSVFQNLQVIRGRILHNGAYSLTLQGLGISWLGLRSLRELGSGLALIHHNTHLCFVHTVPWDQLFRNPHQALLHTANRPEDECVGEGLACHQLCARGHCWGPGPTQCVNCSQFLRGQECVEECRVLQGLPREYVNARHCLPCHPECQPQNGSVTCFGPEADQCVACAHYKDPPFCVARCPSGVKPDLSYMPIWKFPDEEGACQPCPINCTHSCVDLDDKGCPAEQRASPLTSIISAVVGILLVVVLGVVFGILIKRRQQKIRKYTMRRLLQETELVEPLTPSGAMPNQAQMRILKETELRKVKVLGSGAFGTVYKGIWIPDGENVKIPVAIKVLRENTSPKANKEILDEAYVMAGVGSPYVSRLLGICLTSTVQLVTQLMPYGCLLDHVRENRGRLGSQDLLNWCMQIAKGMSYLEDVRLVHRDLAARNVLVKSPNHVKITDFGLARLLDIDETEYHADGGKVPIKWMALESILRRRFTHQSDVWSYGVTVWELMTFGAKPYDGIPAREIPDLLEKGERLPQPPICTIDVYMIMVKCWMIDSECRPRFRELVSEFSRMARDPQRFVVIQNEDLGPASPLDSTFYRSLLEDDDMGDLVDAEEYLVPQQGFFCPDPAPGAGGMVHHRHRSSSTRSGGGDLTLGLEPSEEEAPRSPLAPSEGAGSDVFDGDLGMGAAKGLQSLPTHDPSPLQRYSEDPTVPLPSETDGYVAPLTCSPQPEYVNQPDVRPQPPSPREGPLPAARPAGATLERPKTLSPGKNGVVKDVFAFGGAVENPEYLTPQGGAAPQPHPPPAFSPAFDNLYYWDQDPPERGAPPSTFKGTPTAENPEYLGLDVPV
compound,measurement,setting,value
CS(=O)(=O)Nc1ccc([N+](=O)[O-])cc1Oc1ccccc1,viability,[1],118%
same,Her2 level,[2],103% (inactive)
same,viability,[3],118% (inactive)
same,viability,[4],106% (inactive)
same,viability,[5],108% (inactive)
same,differential viability (reversal),[6]; H69AR cells + 2 uM doxorubicin,10.3% (inactive)
same,viability,[6]; [13],97.6%
same,viability,[6]; [14],108%
C[C@]12CC[C@H]3[C@@H](CCC4=CC(=O)CC[C@@]43C)[C@@H]1CC[C@@H]2C(=O)CO,viability,[1],106%
same,Her2 level,[2],90.5% (inactive)
same,viability,[3],106% (inactive)
same,viability,[4],56.6% (inactive)
same,viability,[5],78.6% (inactive)
same,differential viability (reversal),[6]; H69AR cells + 2 uM doxorubicin,-16.3% (inactive)
same,viability,[6]; [13],94.9%
same,viability,[6]; [14],78.6%
CCn1cc(C(=O)O)c(=O)c2cnc(N3CCNCC3)nc21,viability,[1],108%
same,Her2 level,[2],102% (inactive)
same,viability,[3],108% (inactive)
same,viability,[4],96.5% (inactive)
same,viability,[5],107% (inactive)
same,differential viability (reversal),[6]; H69AR cells + 2 uM doxorubicin,16.4% (inactive)
same,viability,[6]; [13],90.9%
same,viability,[6]; [14],107%
Cn1c([N+](=O)[O-])cnc1COC(N)=O,viability,[1],108%
same,Her2 level,[2],105% (inactive)
same,viability,[3],108% (inactive)
same,viability,[4],102% (inactive)
same,viability,[5],102% (inactive)
same,differential viability (reversal),[6]; H69AR cells + 2 uM doxorubicin,16.2% (inactive)
same,viability,[6]; [13],85.7%
same,viability,[6]; [14],102%
C[C@@H]1C[C@H]2[C@@H]3C[C@H](F)C4=CC(=O)C=C[C@]4(C)[C@@]3(F)[C@@H](O)C[C@]2(C)[C@@]1(O)C(=O)CO,viability,[1],74%
same,Her2 level,[2],118% (inactive)
same,viability,[3],74% (inactive)
same,viability,[4],113% (inactive)
same,viability,[5],92.7% (inactive)
same,differential viability (reversal),[6]; H69AR cells + 2 uM doxorubicin,-3.78% (inactive)
same,viability,[6]; [13],96.5%
same,viability,[6]; [14],92.7%
CC(=O)OCC(=O)[C@@]1(O)CC[C@H]2[C@@H]3CCC4=CC(=O)C=C[C@]4(C)[C@@]3(Cl)[C@@H](Cl)C[C@@]21C,viability,[1],114%
same,Her2 level,[2],116% (inactive)
same,viability,[3],114% (inactive)
same,viability,[4],98.5% (inactive)
same,viability,[5],97.4% (inactive)
same,differential viability (reversal),[6]; H69AR cells + 2 uM doxorubicin,-13% (inactive)
same,viability,[6]; [13],110%
same,viability,[6]; [14],97.4%
CC1(C)S[C@@H]2[C@H](NC(=O)Cc3ccccc3)C(=O)N2[C@H]1C(=O)O,viability,[1],94.5%
same,Her2 level,[2],94.5% (inactive)
same,viability,[3],94.5% (inactive)
same,viability,[4],95.4% (inactive)
same,viability,[5],109% (inactive)
same,differential viability (reversal),[6]; H69AR cells + 2 uM doxorubicin,13.5% (inactive)
same,viability,[6]; [13],95.6%
same,viability,[6]; [14],109%
NS(=O)(=O)c1cc2c(cc1Cl)NC(C(Cl)Cl)NS2(=O)=O (configuration not stated),viability,[1],102%
same,Her2 level,[2],112% (inactive)
same,viability,[3],102% (inactive)
same,viability,[4],106% (inactive)
same,viability,[5],93.9% (inactive)
same,differential viability (reversal),[6]; H69AR cells + 2 uM doxorubicin,-9.8% (inactive)
same,viability,[6]; [13],104%
same,viability,[6]; [14],93.9%
COc1ccc2cc(C(=O)Nc3c(C)n(C)n(-c4ccccc4)c3=O)sc(=O)c2c1OC,viability increase,[7],-1.5% (inactive)
same,viability,[8],97.7% (inactive)
same,viability,[9],92.6% (inactive)
same,inhibition,[10],2.33% (inactive)
same,RAM network inhibition,[11],0.16% (inactive)
CN1CCN(CC(=O)N2c3ccccc3C(=O)Nc3cccnc32)CC1,viability,[1],122%
same,Her2 level,[2],98.5% (inactive)
same,viability,[3],122% (inactive)
same,viability,[4],98.8% (inactive)
same,viability,[5],96.1% (inactive)
same,differential viability (reversal),[6]; H69AR cells + 2 uM doxorubicin,6.04% (inactive)
same,viability,[6]; [13],90%
same,viability,[6]; [14],96.1%
OCCN(CCO)c1nc(N2CCCCC2)c2nc(N(CCO)CCO)nc(N3CCCCC3)c2n1,viability,[1],117%
same,Her2 level,[2],94.5% (inactive)
same,viability,[3],117% (inactive)
same,viability,[4],79.6% (inactive)
O=C(CCCN1CC=C(n2c(=O)[nH]c3ccccc32)CC1)c1ccc(F)cc1,viability,[1],77%
same,Her2 level,[2],103% (inactive)
same,viability,[3],77% (inactive)
same,viability,[4],98.4% (inactive)
same,viability,[5],86.2% (inactive)
same,differential viability (reversal),[6]; H69AR cells + 2 uM doxorubicin,11.1% (inactive)
same,viability,[6]; [13],75.1%
same,viability,[6]; [14],86.2%
COc1ccc(NC(=O)CC2SC(=Nc3ccccc3)NC2=O)c(OC)c1 (configuration not stated),viability increase,[7],2.03% (inactive)
same,viability,[8],93.4% (inactive)
same,viability,[9],92% (inactive)
same,inhibition,[10],2.23% (inactive)
same,RAM network inhibition,[11],7.78% (inactive)
C[C@]12CC[C@@H]3c4ccc(OS(=O)(=O)O)cc4CC[C@H]3[C@@H]1CCC2=O,viability,[1],87%
same,Her2 level,[2],108% (inactive)
same,viability,[3],87% (inactive)
same,viability,[4],99.6% (inactive)
CC(Sc1nc2ccccc2s1)C(=O)N1CCOCC1 (configuration not stated),growth inhibition,[12],2.68% (inactive)
same,viability increase,[7],-3.03% (inactive)
same,viability,[8],95.9% (inactive)
same,inhibition,[10],1.84% (inactive)
same,RAM network inhibition,[11],6.03% (inactive)
CCCC(=O)O[C@]1(C(=O)COC(C)=O)CC[C@H]2[C@@H]3C[C@H](F)C4=CC(=O)C=C[C@]4(C)[C@@]3(F)[C@@H](O)C[C@@]21C,viability,[1],95%
same,Her2 level,[2],97.5% (inactive)
same,viability,[3],95% (inactive)
same,viability,[4],96.9% (inactive)
same,viability,[5],95.6% (inactive)
same,differential viability (reversal),[6]; H69AR cells + 2 uM doxorubicin,-8.84% (inactive)
same,viability,[6]; [13],104%
same,viability,[6]; [14],95.6%
c1cn2cc(-c3ccc4c(c3)OCO4)nc2s1,viability increase,[7],1.35% (inactive)
same,viability,[8],99.7% (inactive)
same,viability,[9],90.7% (inactive)
same,inhibition,[10],1.96% (inactive)
same,RAM network inhibition,[11],0.64% (inactive)
CCN(CC)CCNC(=O)c1cc(S(C)(=O)=O)ccc1OC,viability,[1],114%
same,Her2 level,[2],95% (inactive)
same,viability,[3],114% (inactive)
same,viability,[4],102% (inactive)
same,viability,[5],111% (inactive)
same,differential viability (reversal),[6]; H69AR cells + 2 uM doxorubicin,14.5% (inactive)
same,viability,[6]; [13],96.1%
same,viability,[6]; [14],111%
CC(=O)OCC(=O)[C@@]12OC3(CCCC3)O[C@@H]1C[C@H]1[C@@H]3CCC4=CC(=O)C=C[C@]4(C)[C@@]3(F)[C@@H](O)C[C@@]12C,viability,[1],132%
same,Her2 level,[2],91.5% (inactive)
same,viability,[3],132% (inactive)
same,viability,[4],86.6% (inactive)
same,viability,[5],83.1% (inactive)
same,differential viability (reversal),[6]; H69AR cells + 2 uM doxorubicin,2.75% (inactive)
same,viability,[6]; [13],80.3%
same,viability,[6]; [14],83.1%
